# According to article PMC7862700, “An all-to-all approach to the identification of sequence-specific readers for epigenetic DNA modifications on cytosine”:
# What was measured:
# Assay in all cases: DAPPL (digital affinity profiling via proximity ligation, sequencing); 10 mM Tris-HCl pH 7.5, 50 mM NaCl, 1 mM DTT, 4% glycerol, room temperature, 30 min; GST-TFs on glutathione beads, 16-mer random dsDNA library, 0.1% formaldehyde crosslink after washing; high values mean tight binding
# [1] = molecular target: T1, FEV (Homo sapiens, UniProt Q99581 1-238); settings: protein: recombinant; tags: N-terminal GST; dsDNA, one strand shown
# T1 sequence: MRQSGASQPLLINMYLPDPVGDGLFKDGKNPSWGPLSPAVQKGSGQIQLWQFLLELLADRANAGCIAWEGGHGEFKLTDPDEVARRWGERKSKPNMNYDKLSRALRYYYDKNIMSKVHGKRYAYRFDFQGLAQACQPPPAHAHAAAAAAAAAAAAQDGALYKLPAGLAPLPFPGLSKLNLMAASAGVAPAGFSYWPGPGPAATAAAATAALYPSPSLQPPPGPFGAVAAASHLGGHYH
# Procedure, shortened: (§1)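 Human transcription factors fused to GST were expressed in yeast, captured on glutathione beads, given DNA barcodes and pooled with a GST-only negative control. Pools were incubated with 200 nmole of a 16-mer random double-stranded DNA library in Tris/NaCl/DTT/glycerol buffer at room temperature for 30 min. They were then washed, crosslinked with 0.1% formaldehyde, proximity-ligated (BsaI/T4 ligase, 1 h, 37 °C), PCR-amplified and sequenced on an Illumina NextSeq500. Binding signal is each 6-mer's read frequency for a factor divided by its frequency for the GST control.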
# [2] = molecular target: ETV5 (Homo sapiens, UniProt P41161 1-510); settings: protein: recombinant; tags: N-terminal GST; dsDNA, one strand shown
# Procedure, shortened: as §1
# [3] = molecular target: HSF1 (Homo sapiens, UniProt Q00613 1-529); settings: protein: recombinant; tags: N-terminal GST; chain copies: 3; dsDNA, one strand shown
# Procedure, shortened: as §1
# [4] = molecular target: T2, SPIC (Homo sapiens, UniProt Q8N5J4 1-248); settings: protein: recombinant; tags: N-terminal GST; dsDNA, one strand shown
# T2 sequence: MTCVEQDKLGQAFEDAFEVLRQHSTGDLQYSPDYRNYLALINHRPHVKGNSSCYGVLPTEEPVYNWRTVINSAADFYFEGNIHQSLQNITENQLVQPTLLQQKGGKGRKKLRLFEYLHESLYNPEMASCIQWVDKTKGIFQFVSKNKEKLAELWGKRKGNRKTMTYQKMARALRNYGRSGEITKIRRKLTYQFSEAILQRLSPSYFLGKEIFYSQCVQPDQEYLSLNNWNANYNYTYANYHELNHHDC
# Procedure, shortened: as §1
# [5] = molecular target: ELF4 (Homo sapiens, UniProt Q99607 1-663); settings: protein: recombinant; tags: N-terminal GST; dsDNA, one strand shown
# Procedure, shortened: as §1
# [6] = molecular target: T3, ELK4 (Homo sapiens, UniProt P28324-2 1-405); settings: protein: recombinant; tags: N-terminal GST; dsDNA, one strand shown
# T3 sequence: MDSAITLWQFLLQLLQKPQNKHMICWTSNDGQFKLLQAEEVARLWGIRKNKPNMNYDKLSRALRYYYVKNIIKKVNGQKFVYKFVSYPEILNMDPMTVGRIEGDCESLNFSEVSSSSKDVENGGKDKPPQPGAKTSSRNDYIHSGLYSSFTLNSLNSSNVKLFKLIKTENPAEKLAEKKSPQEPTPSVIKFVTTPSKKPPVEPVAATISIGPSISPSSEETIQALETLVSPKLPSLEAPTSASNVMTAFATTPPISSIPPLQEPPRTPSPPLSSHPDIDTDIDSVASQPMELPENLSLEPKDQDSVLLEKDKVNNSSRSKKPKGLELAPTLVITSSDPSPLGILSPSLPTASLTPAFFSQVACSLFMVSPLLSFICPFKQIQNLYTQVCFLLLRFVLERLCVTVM
# Procedure, shortened: as §1
# [7] = molecular target: T4, ETV2 (Homo sapiens, UniProt O00321 1-342); settings: protein: recombinant; tags: N-terminal GST; dsDNA, one strand shown
# T4 sequence: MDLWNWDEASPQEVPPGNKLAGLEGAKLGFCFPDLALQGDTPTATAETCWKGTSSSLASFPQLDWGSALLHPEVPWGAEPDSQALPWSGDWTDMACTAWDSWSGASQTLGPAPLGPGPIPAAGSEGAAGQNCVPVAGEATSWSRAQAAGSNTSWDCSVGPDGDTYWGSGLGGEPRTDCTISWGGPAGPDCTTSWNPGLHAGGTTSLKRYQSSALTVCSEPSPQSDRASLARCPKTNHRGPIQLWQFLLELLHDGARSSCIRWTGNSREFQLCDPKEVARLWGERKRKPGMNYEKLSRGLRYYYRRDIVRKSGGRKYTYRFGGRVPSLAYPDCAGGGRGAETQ
# Procedure, shortened: as §1
# [8] = molecular target: T5, ELF3 (Homo sapiens, UniProt P78545 1-371); settings: protein: recombinant; tags: N-terminal GST; dsDNA, one strand shown
# T5 sequence: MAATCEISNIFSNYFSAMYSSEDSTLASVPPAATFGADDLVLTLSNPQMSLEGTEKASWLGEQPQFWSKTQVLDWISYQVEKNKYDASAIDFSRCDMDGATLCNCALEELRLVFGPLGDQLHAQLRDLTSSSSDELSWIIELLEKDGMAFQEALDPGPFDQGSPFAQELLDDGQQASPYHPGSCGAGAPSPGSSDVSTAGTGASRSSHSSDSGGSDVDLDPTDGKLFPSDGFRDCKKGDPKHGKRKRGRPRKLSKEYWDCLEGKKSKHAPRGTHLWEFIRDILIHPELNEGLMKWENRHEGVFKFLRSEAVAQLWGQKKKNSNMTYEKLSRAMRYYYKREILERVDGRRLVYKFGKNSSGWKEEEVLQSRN
# Procedure, shortened: as §1
# [9] = molecular target: CRX (Homo sapiens, UniProt O43186 1-299); settings: protein: recombinant; tags: N-terminal GST; dsDNA, one strand shown
# Procedure, shortened: as §1
# [10] = molecular target: ETV1 (Homo sapiens, UniProt P50549 1-477); settings: protein: recombinant; tags: N-terminal GST; dsDNA, one strand shown
# Procedure, shortened: as §1
# [11] = molecular target: T6, ERF (Homo sapiens, UniProt P50548 1-548); settings: protein: recombinant; tags: N-terminal GST; dsDNA, one strand shown
# T6 sequence: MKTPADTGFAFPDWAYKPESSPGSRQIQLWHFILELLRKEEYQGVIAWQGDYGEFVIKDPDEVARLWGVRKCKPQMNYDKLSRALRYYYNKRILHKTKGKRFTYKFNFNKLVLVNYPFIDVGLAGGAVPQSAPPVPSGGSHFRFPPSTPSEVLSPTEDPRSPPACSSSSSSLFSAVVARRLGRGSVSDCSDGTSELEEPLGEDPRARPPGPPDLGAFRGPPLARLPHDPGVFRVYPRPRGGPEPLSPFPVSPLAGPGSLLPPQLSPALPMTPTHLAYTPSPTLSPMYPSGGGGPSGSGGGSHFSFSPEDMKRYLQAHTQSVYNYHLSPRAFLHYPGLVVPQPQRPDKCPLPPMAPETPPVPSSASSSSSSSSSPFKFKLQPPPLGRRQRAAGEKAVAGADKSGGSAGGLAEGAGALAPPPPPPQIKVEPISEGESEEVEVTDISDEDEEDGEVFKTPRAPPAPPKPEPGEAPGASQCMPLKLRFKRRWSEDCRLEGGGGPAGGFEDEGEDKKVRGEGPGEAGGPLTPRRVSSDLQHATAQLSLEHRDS
# Procedure, shortened: as §1
# [12] = molecular target: T7, ETV3L (Homo sapiens, UniProt Q6ZN32 1-361); settings: protein: recombinant; tags: N-terminal GST; dsDNA, one strand shown
# T7 sequence: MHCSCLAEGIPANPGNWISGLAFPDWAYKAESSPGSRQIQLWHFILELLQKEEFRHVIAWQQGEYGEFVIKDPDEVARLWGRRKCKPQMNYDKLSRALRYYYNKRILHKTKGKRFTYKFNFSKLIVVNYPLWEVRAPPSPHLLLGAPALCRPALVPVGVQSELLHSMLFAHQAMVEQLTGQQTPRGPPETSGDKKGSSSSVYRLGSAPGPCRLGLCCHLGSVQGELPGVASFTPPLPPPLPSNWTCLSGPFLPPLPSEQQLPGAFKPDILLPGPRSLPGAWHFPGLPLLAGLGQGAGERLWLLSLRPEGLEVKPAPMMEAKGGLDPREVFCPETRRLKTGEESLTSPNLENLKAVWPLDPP
# Procedure, shortened: as §1
# [13] = molecular target: T8, ETS2 (Homo sapiens, UniProt P15036 1-469); settings: protein: recombinant; tags: N-terminal GST; dsDNA, one strand shown
# T8 sequence: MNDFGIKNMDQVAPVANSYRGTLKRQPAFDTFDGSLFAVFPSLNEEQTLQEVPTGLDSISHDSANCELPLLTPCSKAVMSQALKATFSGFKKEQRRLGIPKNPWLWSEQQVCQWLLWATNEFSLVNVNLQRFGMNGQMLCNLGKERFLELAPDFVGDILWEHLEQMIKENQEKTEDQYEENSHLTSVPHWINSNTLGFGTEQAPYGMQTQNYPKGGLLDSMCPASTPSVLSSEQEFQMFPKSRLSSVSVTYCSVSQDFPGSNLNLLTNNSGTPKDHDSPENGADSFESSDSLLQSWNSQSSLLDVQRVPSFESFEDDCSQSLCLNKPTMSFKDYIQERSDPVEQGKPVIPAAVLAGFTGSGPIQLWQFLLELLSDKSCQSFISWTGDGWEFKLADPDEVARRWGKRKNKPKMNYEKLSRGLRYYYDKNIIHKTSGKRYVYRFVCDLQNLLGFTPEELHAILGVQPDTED
# Procedure, shortened: as §1
# [14] = molecular target: T9, SPDEF (Homo sapiens, UniProt O95238 1-335); settings: protein: recombinant; tags: N-terminal GST; dsDNA, one strand shown
# T9 sequence: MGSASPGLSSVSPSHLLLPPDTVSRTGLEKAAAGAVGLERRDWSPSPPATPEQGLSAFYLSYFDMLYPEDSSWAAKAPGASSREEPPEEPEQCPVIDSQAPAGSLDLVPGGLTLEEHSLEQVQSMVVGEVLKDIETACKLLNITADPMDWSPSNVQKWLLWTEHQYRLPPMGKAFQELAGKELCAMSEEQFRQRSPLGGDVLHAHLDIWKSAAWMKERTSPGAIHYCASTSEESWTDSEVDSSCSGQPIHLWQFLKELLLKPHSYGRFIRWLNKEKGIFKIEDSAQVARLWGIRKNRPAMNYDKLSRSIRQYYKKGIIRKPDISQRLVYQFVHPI
# Procedure, shortened: as §1
# [15] = molecular target: T10, ETV7 (Homo sapiens, UniProt Q9Y603 1-341); settings: protein: recombinant; tags: N-terminal GST; dsDNA, one strand shown
# T10 sequence: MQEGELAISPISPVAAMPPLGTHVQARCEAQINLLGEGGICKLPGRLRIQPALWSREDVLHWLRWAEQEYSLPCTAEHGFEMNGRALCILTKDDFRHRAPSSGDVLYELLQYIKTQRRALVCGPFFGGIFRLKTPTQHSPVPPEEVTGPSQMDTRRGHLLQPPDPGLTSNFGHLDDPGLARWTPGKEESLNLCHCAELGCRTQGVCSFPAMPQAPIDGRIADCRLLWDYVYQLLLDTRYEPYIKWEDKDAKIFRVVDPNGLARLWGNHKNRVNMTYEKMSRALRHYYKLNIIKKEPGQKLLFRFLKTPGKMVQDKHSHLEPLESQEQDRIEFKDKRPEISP
# Procedure, shortened: as §1
# [16] = molecular target: T11, ELF5 (Homo sapiens, UniProt Q9UKW6-2 1-255); settings: protein: recombinant; tags: N-terminal GST; dsDNA, one strand shown
# T11 sequence: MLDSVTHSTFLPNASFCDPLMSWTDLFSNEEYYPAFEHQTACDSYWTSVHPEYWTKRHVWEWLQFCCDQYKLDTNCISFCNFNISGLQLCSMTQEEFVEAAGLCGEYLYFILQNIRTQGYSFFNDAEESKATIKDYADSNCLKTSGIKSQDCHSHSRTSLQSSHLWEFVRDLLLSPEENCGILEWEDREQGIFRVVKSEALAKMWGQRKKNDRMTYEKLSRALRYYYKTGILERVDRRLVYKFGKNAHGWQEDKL
# Procedure, shortened: as §1
# [17] = molecular target: T12, ETV3 (Homo sapiens, UniProt P41162-2 1-143); settings: protein: recombinant; tags: N-terminal GST; dsDNA, one strand shown
# T12 sequence: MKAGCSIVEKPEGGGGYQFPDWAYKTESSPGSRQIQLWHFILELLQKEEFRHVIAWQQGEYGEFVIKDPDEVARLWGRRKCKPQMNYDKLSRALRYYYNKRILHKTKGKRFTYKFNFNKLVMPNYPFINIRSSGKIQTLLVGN
# Procedure, shortened: as §1
# [18] = molecular target: ETV6 (Homo sapiens, UniProt P41212 1-452); settings: protein: recombinant; tags: N-terminal GST; dsDNA, one strand shown
# Procedure, shortened: as §1
# HSF1, sequence (Q00613 whole entry): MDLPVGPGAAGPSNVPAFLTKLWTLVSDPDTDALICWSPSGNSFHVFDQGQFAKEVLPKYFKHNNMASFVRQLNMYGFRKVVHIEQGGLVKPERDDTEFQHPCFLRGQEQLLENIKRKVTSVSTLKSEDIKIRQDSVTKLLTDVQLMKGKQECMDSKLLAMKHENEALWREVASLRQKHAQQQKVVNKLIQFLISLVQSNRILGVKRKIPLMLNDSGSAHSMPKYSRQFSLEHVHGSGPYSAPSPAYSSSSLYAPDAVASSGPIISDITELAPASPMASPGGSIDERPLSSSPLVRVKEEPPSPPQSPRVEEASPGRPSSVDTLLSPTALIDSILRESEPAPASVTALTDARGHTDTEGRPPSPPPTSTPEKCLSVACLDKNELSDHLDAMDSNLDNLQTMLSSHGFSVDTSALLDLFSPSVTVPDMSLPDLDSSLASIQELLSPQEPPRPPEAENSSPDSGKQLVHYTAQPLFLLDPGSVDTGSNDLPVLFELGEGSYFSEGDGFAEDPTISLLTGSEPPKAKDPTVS
# ETV1, sequence (P50549 whole entry): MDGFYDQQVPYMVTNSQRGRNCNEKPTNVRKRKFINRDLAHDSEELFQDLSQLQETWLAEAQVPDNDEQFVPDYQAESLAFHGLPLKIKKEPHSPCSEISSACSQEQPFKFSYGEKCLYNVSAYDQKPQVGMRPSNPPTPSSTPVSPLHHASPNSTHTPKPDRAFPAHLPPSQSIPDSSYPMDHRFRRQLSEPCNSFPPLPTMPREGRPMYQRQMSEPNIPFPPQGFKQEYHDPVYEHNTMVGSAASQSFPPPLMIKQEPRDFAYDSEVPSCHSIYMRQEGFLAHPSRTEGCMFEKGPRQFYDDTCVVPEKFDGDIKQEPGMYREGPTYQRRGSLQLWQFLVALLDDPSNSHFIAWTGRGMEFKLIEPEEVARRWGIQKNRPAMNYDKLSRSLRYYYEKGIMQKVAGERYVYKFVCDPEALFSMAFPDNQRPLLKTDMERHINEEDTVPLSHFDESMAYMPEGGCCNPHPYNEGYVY
# CRX, sequence (O43186 whole entry): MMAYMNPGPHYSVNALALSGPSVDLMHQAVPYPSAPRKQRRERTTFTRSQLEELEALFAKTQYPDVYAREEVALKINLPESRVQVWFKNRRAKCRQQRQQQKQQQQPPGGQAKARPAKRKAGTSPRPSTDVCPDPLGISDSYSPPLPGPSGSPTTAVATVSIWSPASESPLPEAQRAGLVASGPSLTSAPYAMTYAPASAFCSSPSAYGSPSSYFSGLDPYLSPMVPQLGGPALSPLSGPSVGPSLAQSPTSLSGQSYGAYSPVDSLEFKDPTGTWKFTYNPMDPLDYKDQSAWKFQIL
# ETV5, sequence (P41161 whole entry): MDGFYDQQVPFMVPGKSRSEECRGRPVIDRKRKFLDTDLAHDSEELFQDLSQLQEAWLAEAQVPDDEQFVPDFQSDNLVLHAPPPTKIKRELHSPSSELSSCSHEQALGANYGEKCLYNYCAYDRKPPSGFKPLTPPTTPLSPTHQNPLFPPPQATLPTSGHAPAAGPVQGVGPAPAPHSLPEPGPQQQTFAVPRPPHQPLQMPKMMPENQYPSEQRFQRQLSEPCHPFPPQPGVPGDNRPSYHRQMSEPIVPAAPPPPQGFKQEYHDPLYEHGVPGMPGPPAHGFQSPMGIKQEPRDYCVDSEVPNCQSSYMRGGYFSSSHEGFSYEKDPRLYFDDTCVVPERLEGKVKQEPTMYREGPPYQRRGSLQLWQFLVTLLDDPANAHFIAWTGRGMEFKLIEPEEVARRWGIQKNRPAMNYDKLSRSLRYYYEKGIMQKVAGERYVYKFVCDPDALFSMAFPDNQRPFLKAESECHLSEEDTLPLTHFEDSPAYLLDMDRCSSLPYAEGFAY
# ETV6, sequence (P41212 whole entry): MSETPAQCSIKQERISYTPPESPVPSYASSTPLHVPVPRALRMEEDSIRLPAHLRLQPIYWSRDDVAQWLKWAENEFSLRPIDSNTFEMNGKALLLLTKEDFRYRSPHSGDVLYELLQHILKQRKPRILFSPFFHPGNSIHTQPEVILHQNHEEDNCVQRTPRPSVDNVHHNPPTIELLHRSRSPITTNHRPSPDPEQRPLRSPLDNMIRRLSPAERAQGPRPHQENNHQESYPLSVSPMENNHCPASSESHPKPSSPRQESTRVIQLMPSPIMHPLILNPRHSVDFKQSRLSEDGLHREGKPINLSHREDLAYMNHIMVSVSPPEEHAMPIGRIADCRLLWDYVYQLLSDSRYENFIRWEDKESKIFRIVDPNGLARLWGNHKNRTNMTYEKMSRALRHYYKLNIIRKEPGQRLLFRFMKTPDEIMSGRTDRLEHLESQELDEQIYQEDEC
# ELF4, sequence (Q99607 whole entry): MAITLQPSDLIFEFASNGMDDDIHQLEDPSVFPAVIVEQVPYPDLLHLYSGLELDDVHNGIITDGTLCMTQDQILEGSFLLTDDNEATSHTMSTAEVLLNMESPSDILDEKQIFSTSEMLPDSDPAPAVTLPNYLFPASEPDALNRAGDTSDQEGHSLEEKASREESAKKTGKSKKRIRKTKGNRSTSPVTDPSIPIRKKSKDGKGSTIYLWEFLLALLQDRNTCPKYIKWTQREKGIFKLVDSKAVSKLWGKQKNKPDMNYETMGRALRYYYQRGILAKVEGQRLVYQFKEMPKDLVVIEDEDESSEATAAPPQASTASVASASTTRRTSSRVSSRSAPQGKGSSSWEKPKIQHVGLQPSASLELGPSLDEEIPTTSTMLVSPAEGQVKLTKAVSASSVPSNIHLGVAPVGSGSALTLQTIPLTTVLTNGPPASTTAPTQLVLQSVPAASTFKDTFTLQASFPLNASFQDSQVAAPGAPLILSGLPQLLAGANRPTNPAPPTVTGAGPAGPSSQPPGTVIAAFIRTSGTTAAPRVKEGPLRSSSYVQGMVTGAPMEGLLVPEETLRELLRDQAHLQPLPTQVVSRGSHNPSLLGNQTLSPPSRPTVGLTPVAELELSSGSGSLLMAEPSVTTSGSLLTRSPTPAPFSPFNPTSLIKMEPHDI
sequence,measurement,setting,value
TATCGT,binding signal,[1],"1.05 fold enrichment (6-mer frequency, TF over GST control)"
same,binding signal,[2],"1.12 fold enrichment (6-mer frequency, TF over GST control)"
same,binding signal,[3],"1.17 fold enrichment (6-mer frequency, TF over GST control)"
same,binding signal,[4],"1.09 fold enrichment (6-mer frequency, TF over GST control)"
same,binding signal,[5],"1.07 fold enrichment (6-mer frequency, TF over GST control)"
same,binding signal,[6],"1.13 fold enrichment (6-mer frequency, TF over GST control)"
same,binding signal,[7],"1.16 fold enrichment (6-mer frequency, TF over GST control)"
same,binding signal,[8],"1.15 fold enrichment (6-mer frequency, TF over GST control)"
same,binding signal,[9],"1.28 fold enrichment (6-mer frequency, TF over GST control)"
same,binding signal,[10],"1.21 fold enrichment (6-mer frequency, TF over GST control)"
same,binding signal,[11],"1.28 fold enrichment (6-mer frequency, TF over GST control)"
same,binding signal,[12],"1.08 fold enrichment (6-mer frequency, TF over GST control)"
same,binding signal,[13],"1.11 fold enrichment (6-mer frequency, TF over GST control)"
same,binding signal,[14],"1.07 fold enrichment (6-mer frequency, TF over GST control)"
same,binding signal,[15],"1.08 fold enrichment (6-mer frequency, TF over GST control)"
same,binding signal,[16],"1.08 fold enrichment (6-mer frequency, TF over GST control)"
same,binding signal,[17],"1.15 fold enrichment (6-mer frequency, TF over GST control)"
same,binding signal,[18],"1.12 fold enrichment (6-mer frequency, TF over GST control)"
